Experimental data published in PubChem BioAssay (EPA / NIEHS).
Active and inactive are the calls of the source. The calls were made as follows: active = hit-call score of the fitted dose curve at least 0.9, where 1 is the maximum; inactive = score below 0.9.

Assay: ATG_TAL_CIS: Attagene CIS-FACTORIAL HepG2 Assay for human TAL Basal Promoter (AID 2282966);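 also: background control endpoint measuring basal TAL promoter reporter mRNA not a specific factor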
Settings: HepG2 Attagene cis-factorial TAL promoter reporter; actives raise or lower the signal
How it was run: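 HepG2, transient MRTU transfection, 24 h compound exposure; RNA → oligo(dT) RT → PCR → 6-FAM primer extension → HpaI digest → CE fluorescence. Bidirectional curve fit vs DMSO. Background-control readout.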
For O=C1C(c2[nH]c3ccc(S(=O)(=O)O)cc3c2O)=Nc2ccc(S(=O)(=O)O)cc21, the outcome was “inactive”.
With COc1cc2ncnc(Nc3cccc(Cl)c3)c2cc1OC the AC50 was 13.4 µM (active).
For O=Cc1ccc(Cl)c([N+](=O)[O-])c1, the outcome was “inactive”.
For CC(=O)[C@H]1CC[C@H]2[C@@H]3CC=C4C[C@@H](O)CC[C@]4(C)[C@H]3CC[C@]12C, the outcome was “inactive”.
With O=S(=O)(O)c1ccc(O)c2ncccc12 the outcome was “inactive”.
In the case of NCCCCCCN, the outcome is reported as “inactive”.
With OC[C@H]1O[C@H](O[C@]2(CCl)O[C@H](CCl)[C@@H](O)[C@@H]2O)[C@H](O)[C@@H](O)[C@H]1Cl the outcome was “inactive”.
For CCCCCC=CCC(=O)OC, the outcome was “inactive”.
In the case of CNCCCC12CCC(c3ccccc31)c1ccccc12, the outcome is reported as “inactive”.
For C#C[C@]1(O)CC[C@H]2[C@@H]3CCC4=Cc5oncc5C[C@]4(C)[C@H]3CC[C@@]21C, the outcome was “inactive”.
With CN1[C@@H]2CC(OC(=O)[C@H](CO)c3ccccc3)C[C@H]1[C@@H]1O[C@@H]12 (stereo partly drawn) the outcome was “inactive”.
With CC(=O)/C=C/C1=C(C)CCCC1(C)C the outcome was “inactive”.
For Cc1ccc2n[nH]nc2c1, the outcome was “inactive”.
In the case of CCCCCCCCC=O, the outcome is reported as “inactive”.
In the case of CCCCNC(=O)NS(=O)(=O)c1ccc(N)cc1, the outcome is reported as “inactive”.
In the case of O=C(O)c1ccc(C(=O)O)cc1, the outcome is reported as “inactive”.
In the case of CC(C)(C#N)c1cc(Cn2cncn2)cc(C(C)(C)C#N)c1, the outcome is reported as “inactive”.
For CC1(C)C(=O)N(Br)C(=O)N1Cl, the outcome was “inactive”.
For CC(C)C[C@H]1C(=O)N2CCC[C@H]2[C@]2(O)O[C@](NC(=O)[C@@H]3C=C4c5cccc6[nH]c(Br)c(c56)C[C@H]4N(C)C3)(C(C)C)C(=O)N12, the AC50 was 2.19 µM (active).
With O=C(O)CN(CCN(CC(=O)O)CC(=O)O)CCN(CC(=O)O)CC(=O)O the outcome was “inactive”.
For CCN(CC)c1ccc(C(=C2C=CC(=[N+](CC)CC)C=C2)c2ccc(S(=O)(=O)O)cc2S(=O)(=O)[O-])cc1, the outcome was “inactive”.
With Clc1ccc(Cl)c(Cl)c1Cl the outcome was “inactive”.
For CCCC/C=C\CCCCCCCCCC=O, the outcome was “inactive”.
With OCCOCCOCCOCCO the outcome was “inactive”.
With N#Cc1ccccc1 the outcome was “inactive”.
For CCCOCC(C)O (stereo not drawn), the outcome was “inactive”.
For COc1ccc(Cl)cc1C, the outcome was “inactive”.
In the case of O=CCCc1ccccc1, the outcome is reported as “inactive”.
For CC(C)OP(=O)(CP(=O)(OC(C)C)OC(C)C)OC(C)C, the outcome was “inactive”.
For NC(N)=NC(=O)c1nc(Cl)c(N)nc1N, the outcome was “inactive”.
With C=CC(=O)OCCn1c(=O)n(CCOC(=O)C=C)c(=O)n(CCOC(=O)C=C)c1=O the outcome was “inactive”.
With CC[C@]12CCCN3CCc4c(n(c5ccccc45)[C@@](O)(C(=O)OC)C1)[C@@H]32 the outcome was “inactive”.
With Nc1cc([N+](=O)[O-])ccc1Cl the outcome was “inactive”.
In the case of CCCCCCCCCC=O, the outcome is reported as “inactive”.
For CC(C#N)(CCC(=O)O)N=NC(C)(C#N)CCC(=O)O (stereo not drawn), the outcome was “inactive”.
For CC(C)C(C)(C)C(C)(C)C(C)(C)S, the outcome was “inactive”.
In the case of C[C@]12CC[C@H]3[C@@H](CCC4=CC(=O)CC[C@@]43C)[C@@H]1CC[C@@H]2C(=O)CO, the outcome is reported as “inactive”.
With O=c1oc(=O)c2cc3c(=O)oc(=O)c3cc12 the outcome was “inactive”.
